Screening results deposited in PubChem by National Center for Advancing Translational Sciences (NCATS).
Pf growth 48h = inhibits P. falciparum growth in the first generation, 48 h. 5.9% of 310,000 active. Potency, µM (top dose mostly 28.7 µM), usual class: inhibitors. AID 504832. P. falciparum luciferase growth in erythrocytes, 48 h
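Luciferase-expressing P. falciparum in infected erythrocytes (2% hematocrit, 0.1% parasitemia final) in RPMI 1640/0.5% Albumax were exposed to compound for 48 hours at 37 C, 5% CO2; growth read as luminescence.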
Shiga toxin inh = inhibitors of Shiga toxin in Vero cells | inhibition, % at 38.7 µM | 9.2% of 290,000 active | Vero cells, Shiga toxin protein synthesis inhibition reporter; in the data active = inhibition mostly above about 28%, no sharp cut-off; inactive = mostly below about 43%
Pf growth 96h = inhibits malaria parasite growth, 96 h. P. falciparum luciferase reporter growth, 96 h. Potency, µM (series often up to 28.7 µM), usual class: inhibitors. 6.9% of 320,000 active
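Delayed-death screen, second-generation endpoint: infected erythrocytes, 2% hematocrit, 0.05% parasitemia final; 96 hours at 37 C, 5% CO2; luciferase detection reagent; luminescence decrease equals reduced growth.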
NS1 inh = inhibitors of influenza NS1 protein function | Potency, µM (titrated, usually from 46.1 µM) | 0.4% of 270,000 active; calls by dose curve; also: actives are rising curves; nearly all actives have a fitted effect of over 50% in size
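A cell-based growth assay was used: compounds that relieve NS1-induced slow growth of budding yeast raise OD600. Assay medium was yeast nitrogen base with ammonium sulphate and -URA supplement, pH 6.0, with 2% galactose.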
Sm TGR block = S. mansoni TGR enzyme inhibition | Potency, µM (top dose mostly 114 µM), usual class: inhibitors | Q962Y6 | 3% of 360,000 active | AID 485364 | purified TGR, DTNB reduction, TNB absorbance 405 nm; also: nearly all actives have a fitted effect of over 60% in size
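First, TGR (20 nM dispensed) and NADPH were mixed with compound. Second, a 15 min room-temperature incubation followed. Third, further NADPH and then DTNB were added to start the reaction. Finally, TNB absorbance was monitored kinetically.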
Cycloheximide cs = affects cycloheximide protein synthesis inhibition readout, counter-screen | cell reporter, cycloheximide protein synthesis inhibition counterscreen | max response, % | 12% of 300,000 active; in the data active = max response mostly above about 13%, no sharp cut-off; inactive = mostly below about 14%; also: read at 38.3 µM for the half of the compounds with a filed dose
A number is an active result; [ ] = another dose, or the depositor's remark. The list is not random: actives were taken first. Their share in the collection is about 21%. Unless noted, calls follow the shape of the dose curve; as a rule, active = well fitted curve in the direction sought with a large enough effect; inconclusive = small, poorly fitted or top-dose-only effect, or another doubt; inactive = no such curve, though single readings can be large; an effect the other way counts as inactive or inconclusive.

What do the screens show for `O=C(OCc1nc2ccccc2s1)C1CCN(C2=NS(=O)(=O)c3ccccc32)CC1`?
Pf growth 48h: inactive; Shiga toxin inh: 60; Pf growth 96h: inconclusive; NS1 inh: inactive; Sm TGR block: inactive; Cycloheximide cs: 61

How did COc1ccc(NC(=O)Cn2cccc2)cc1Cl do in these assays?
Pf growth 48h: inactive; Shiga toxin inh: inactive; Pf growth 96h: inconclusive; NS1 inh: inactive; Sm TGR block: inactive; Cycloheximide cs: inactive

Results for O=C(NCc1nc2ccccc2[nH]1)c1c(F)c(F)c(F)c(F)c1F ?
Pf growth 48h: inactive; Shiga toxin inh: inactive; Pf growth 96h: inactive[5.75 µM]; NS1 inh: inactive; Cycloheximide cs: inactive

Results for CC(C)CCC[C@@H](C)[C@H]1CC[C@H]2[C@@H]3CC=C4CC(O)CC[C@]4(C)[C@H]3CC[C@]12C (stereo partly drawn) ?
Shiga toxin inh: inactive; Cycloheximide cs: inactive

Results for CC(=O)N1CCN(Cc2nc3cc([N+](=O)[O-])ccc3n2C)CC1 ?
Pf growth 48h: inactive; Shiga toxin inh: inactive; Pf growth 96h: inactive; NS1 inh: inactive; Sm TGR block: inactive; Cycloheximide cs: inactive

How did Cc1ccc(NCc2nnc(SCC(=O)Nc3ccccc3)n2CC2CCCO2)c(C)c1 (stereo not drawn) do in these assays?
Pf growth 48h: inactive; Shiga toxin inh: inactive; NS1 inh: inactive; Sm TGR block: inactive; Cycloheximide cs: 33

What do the screens show for `Cc1ccc(C)c(OCC(=O)Nc2ccc(N3CCOCC3)cc2N2CCOCC2)c1`?
Pf growth 48h: inconclusive; Pf growth 96h: inconclusive; Sm TGR block: inactive

How did C#CCOc1ccc2c3c(c(=O)oc2c1)CCCC3 do in these assays?
Pf growth 48h: inactive; Pf growth 96h: inactive; NS1 inh: inactive; Sm TGR block: inactive; Cycloheximide cs: 14

What do the screens show for `COc1ccc2nc(NC(=O)C3CCN(C(=O)c4ccco4)CC3)sc2c1`?
Pf growth 48h: inactive; Shiga toxin inh: 144.1; Pf growth 96h: inconclusive; NS1 inh: inactive; Sm TGR block: inactive; Cycloheximide cs: 36.2

Results for CN1CCS/C1=C/C=C1\SC(=S)N(CC(=O)O)C1=O ?
Pf growth 48h: inactive; Shiga toxin inh: inactive; Pf growth 96h: inactive; NS1 inh: inactive; Sm TGR block: inactive; Cycloheximide cs: inactive

How did COc1ccc(C)cc1NC(=O)c1ccc2c(c1)OCO2 do in these assays?
Pf growth 48h: inactive; Shiga toxin inh: 97; Pf growth 96h: inactive; NS1 inh: inactive; Sm TGR block: inactive; Cycloheximide cs: 48

How did CCOC(=O)c1oc2ccccc2c1CSc1nnnn1-c1ccc(OC)cc1 do in these assays?
Pf growth 48h: inactive; Shiga toxin inh: inactive; Pf growth 96h: 12µM; NS1 inh: inactive; Sm TGR block: inactive; Cycloheximide cs: inactive

How did CCCCCC(=O)NNC(=O)Nc1ccccc1 do in these assays?
Pf growth 48h: inactive; Shiga toxin inh: inactive; Pf growth 96h: inconclusive; NS1 inh: inactive; Sm TGR block: inactive; Cycloheximide cs: inactive

How did O=C(O)CC(=O)Nc1ccccc1 do in these assays?
Shiga toxin inh: inactive; Pf growth 96h: inactive; NS1 inh: inactive; Sm TGR block: inactive; Cycloheximide cs: inactive

How did O=C(Nc1cccc(Cl)c1)C1C2C=CC3(O2)C1C(=O)N(CCCN1CCCCC1)C3C(=O)NC1CCCCC1 (stereo not drawn) do in these assays?
Pf growth 48h: inactive; Shiga toxin inh: inactive; Pf growth 96h: inactive; NS1 inh: inactive; Sm TGR block: inactive; Cycloheximide cs: inactive

How did CC(=O)c1ccc(NC(=O)c2ccc(C)c(Br)c2)cc1 do in these assays?
Pf growth 48h: inactive; Shiga toxin inh: 73; Pf growth 96h: inconclusive; NS1 inh: inactive; Sm TGR block: inconclusive; Cycloheximide cs: 60

How did CC(Cl)C(=O)NNc1cccc(Cl)n1 (stereo not drawn) do in these assays?
Pf growth 48h: inactive; Shiga toxin inh: inactive; Pf growth 96h: inactive; NS1 inh: inactive; Sm TGR block: 12.6µM; Cycloheximide cs: inactive

How did CNC(=O)c1ccccc1NC(=O)c1cccc(S(=O)(=O)N2CCCCC2)c1 do in these assays?
Pf growth 48h: inconclusive; Shiga toxin inh: inactive; Pf growth 96h: 2.9µM; Sm TGR block: inactive; Cycloheximide cs: inactive

How did Cc1ccc(Cn2c(=N)n(CC(O)COc3ccccc3)c3ccccc32)cc1 (stereo not drawn) do in these assays?
Shiga toxin inh: inactive; Pf growth 96h: 1.7µM; NS1 inh: inactive; Sm TGR block: inactive; Cycloheximide cs: inactive

How did CCOc1ccc(CN2CCNC(=O)C2CC(=O)N(C)CC2CCOCC2)cc1 (stereo not drawn) do in these assays?
Pf growth 48h: inactive; Shiga toxin inh: inactive; Pf growth 96h: inactive; NS1 inh: inactive; Sm TGR block: inconclusive; Cycloheximide cs: inactive

How did CS(=O)(=O)/C(C#N)=C\c1cnc(S(=O)(=O)c2ccccc2)s1 do in these assays?
Pf growth 48h: inactive; Shiga toxin inh: inactive; Pf growth 96h: inactive; NS1 inh: inactive; Sm TGR block: inconclusive; Cycloheximide cs: 31

Results for CCC(=O)N1CCc2cc(Br)cc(S(=O)(=O)NCc3ccco3)c21 ?
Pf growth 48h: inconclusive; Shiga toxin inh: 105.9; Pf growth 96h: inconclusive; NS1 inh: inactive; Sm TGR block: 35.5µM; Cycloheximide cs: 35.2

What do the screens show for `Cc1ccc(-c2csc(/C=C3\SC(C)C(=O)N3CC(=O)Nc3ccccc3F)n2)cc1` (stereo not drawn)?
Pf growth 48h: inactive; Shiga toxin inh: inactive; Pf growth 96h: inactive; NS1 inh: inactive; Sm TGR block: inactive; Cycloheximide cs: inactive

How did O=C(COc1ccc(Cl)cc1Cl)Nc1ccc(Cl)cn1 do in these assays?
Shiga toxin inh: 92; Pf growth 96h: inconclusive; NS1 inh: inactive; Sm TGR block: inactive[11.4 µM]; Cycloheximide cs: 30

How did Cc1ccc(C(C)(C)C)cc1S(=O)(=O)N1CCC(C(=O)N2CCN(c3ccc(O)cc3)CC2)CC1 do in these assays?
Pf growth 48h: 3.7µM; Pf growth 96h: 10µM; Sm TGR block: inactive

What do the screens show for `O=C(/C=C1\SC(=O)N(CC(=O)Nc2ccc(Cl)cc2)C1=O)Nc1ccc(F)cc1`?
Pf growth 48h: inactive; Shiga toxin inh: inactive; Pf growth 96h: inactive; NS1 inh: inactive; Sm TGR block: inactive; Cycloheximide cs: inactive

How did CCCc1nn(C)c(C(=O)Nc2ccccc2)c1Cl do in these assays?
Pf growth 48h: inactive; Shiga toxin inh: 72.1; Pf growth 96h: inactive; NS1 inh: inactive; Sm TGR block: inactive; Cycloheximide cs: 91.8

How did O=C(C1CCN(S(=O)(=O)c2cccc3nsnc23)CC1)N1CCN(c2ccccc2F)CC1 do in these assays?
Pf growth 48h: inactive; Shiga toxin inh: inactive; Pf growth 96h: 2.6µM; NS1 inh: inactive; Sm TGR block: inactive; Cycloheximide cs: inactive

What do the screens show for `COc1ccc(-c2nnc3n2N=C(c2ccc(OC)cc2OC)CS3)cc1`?
Shiga toxin inh: inactive; Cycloheximide cs: inactive

Results for CCNc1ccc(C(=O)OC(C(=O)NC(N)=O)C(C)C)cc1[N+](=O)[O-] (stereo not drawn) ?
Pf growth 48h: inactive; Shiga toxin inh: inactive; Pf growth 96h: inactive; Sm TGR block: inactive; Cycloheximide cs: inactive

How did CC(C)CNc1nnnc2c1sc1nc(N3CCOCC3)c3c(c12)CC(C)(C)SC3 do in these assays?
Pf growth 48h: inconclusive; Shiga toxin inh: inactive; Pf growth 96h: inconclusive; NS1 inh: inactive; Sm TGR block: inactive; Cycloheximide cs: inactive

What do the screens show for `O=C(Nc1ccc2ccccc2c1)c1onc2c1CCCC2`?
Pf growth 48h: inactive; Shiga toxin inh: 63.7; Pf growth 96h: inactive; NS1 inh: inactive; Sm TGR block: inactive; Cycloheximide cs: 28.3

Results for Cc1ccc(C(=O)Nc2ccc3c(c2)OCO3)cc1 ?
Shiga toxin inh: inactive; Pf growth 96h: inactive; NS1 inh: inactive; Sm TGR block: inactive; Cycloheximide cs: 25
